Assay results: PubChem BioAssay AID1347088 (National Center for Advancing Translational Sciences (NCATS), 2019)
Inconclusive results are not listed. Where a call stands in place of a potency, no number is given. Calls of active or inactive are those of the source. Calls come from the whole dose curve.

Experiment: qHTS for Inhibitors of the Functional Ribonucleoprotein Complex (vRNP) of Lymphocytic Choriomeningitis Arenaviruses (LCMV): Viability assay - Alamar blue signal for LCMV Confirmatory Screen
Conditions: LCMV vRNP confirmatory screen cells; series mostly up to 53.9 µM

| Structure (SMILES) | Potency | viability change, negative = toxic |
| --- | --- | --- |
| Oc1cc(Cl)ccc1Oc1ccc(Cl)cc1Cl | 44.4 µM (active) |  |
| COC(=O)c1nc(Cl)c(Cl)nc1N | 6.11 µM (active) |  |
| Clc1nccc2c1ccc1ccccc12 | inactive |  |
| CNCCCC1c2ccccc2C=Cc2ccccc21 | 27.3 µM (active) |  |
| Fc1ccc(CNc2ncnc3ccc(F)cc23)cc1 | inactive |  |
| Cc1ccccc1-n1c(Cn2nc(-c3cccc(O)c3)c3c(N)ncnc32)nc2cccc(C)c2c1=O | inactive |  |
| CO/C=C(/C(=O)OC)c1ccccc1Oc1cc(Oc2ccccc2C#N)ncn1 | 49.8 µM (active) |  |
| CN(C)c1ccc(O)c2c1C[C@H]1C[C@H]3[C@H](N(C)C)C(=O)C(C(N)=O)=C(O)[C@@]3(O)C(=O)C1=C2O | inactive |  |
| FC(F)(F)c1ccc(C=Cc2nc(COc3ccc(CCCCn4ccnn4)cc3)co2)cc1 | inactive |  |
| C=C1CC[C@@H]2[C@](C)(CO)[C@H](O)CC[C@@]2(C)[C@@H]1/C=C/C1=CCOC1=O | inactive |  |
| CCC[C@H](N[C@@H](C)C(=O)N1[C@@H]2CCCC[C@H]2C[C@H]1C(=O)O)C(=O)OCC | inactive |  |
| CCCCC/C(C=O)=C\c1ccccc1 | inactive |  |
| O=c1[nH]c2ccccc2n1C1CCN(CCCC(c2ccc(F)cc2)c2ccc(F)cc2)CC1 | inactive |  |
| COc1cc2c(cc1OC)CC(=O)N(CCCN(C)C[C@H]1Cc3cc(OC)c(OC)cc31)CC2 | inactive |  |
| CC(C)=CCC/C(C)=C/CC/C(C)=C/CC[C@]1(C)CCc2c(C)c(O)c(C)c(C)c2O1 |  | -1.54% [at 6 µM] (inactive) |
| CCc1cncnc1N1CCN(Cc2nc3ccc(C(F)(F)F)cc3[nH]2)CC1 | 35.2 µM (active) |  |
